Results taken from PubChem BioAssay (NCI).
Where “and” joins values, the source holds several entries; their conditions need not be identical. Identical values can stand only once. This is part of a sample that, as a whole, favours compounds with a hit. Of some 83,000 tested, about 20% had one in any assay.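 In brief: 96-well plates, 48 h treatment, single concentration, percent growth endpoint.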 Calls of active or inactive are those of the source. Rule for the calls: active = growth percent below 10; inactive = the rest.

Key:
Experiment in all cases: NCI-60 one-dose screen, 48 h (100 = growth as untreated, 0 = no growth, -100 = all killed)
NCI-H226 lung = conditions: 10 µM
NCI-H322M lung = conditions: 10 µM
HOP-62 NSCLC = conditions: 10 µM
NCI-H460 lung = conditions: 10 µM
A549/ATCC NSCLC = conditions: 10 µM
786-0 renal = conditions: 10 µM
COLO 205 colon = conditions: 10 µM
DU-145 prostate = conditions: 10 µM
SF-268 CNS = conditions: 10 µM
SF-295 CNS = conditions: 10 µM
SF-539 CNS = conditions: 10 µM
HCT-15 colon = conditions: 10 µM
HT29 colon = conditions: 10 µM
SNB-75 CNS = conditions: 10 µM
SNB-19 CNS = conditions: 10 µM
U251 CNS = conditions: 10 µM
PC-3 prostate = conditions: 10 µM
ACHN renal = conditions: 10 µM
HL-60(TB) leukemia = conditions: 10 µM unless noted
CCRF-CEM leukemia = conditions: 10 µM

| SMILES | growth (NCI-H226 lung) | growth (NCI-H322M lung) | growth (HOP-62 NSCLC) | growth (NCI-H460 lung) | growth (A549/ATCC NSCLC) | growth (786-0 renal) | growth (COLO 205 colon) | growth (DU-145 prostate) | growth (SF-268 CNS) | growth (SF-295 CNS) | growth (SF-539 CNS) | growth (HCT-15 colon) | growth (HT29 colon) | growth (SNB-75 CNS) | growth (SNB-19 CNS) | growth (U251 CNS) | growth (PC-3 prostate) | growth (ACHN renal) | growth (HL-60(TB) leukemia) | growth (CCRF-CEM leukemia) |
| --- | --- | --- | --- | --- | --- | --- | --- | --- | --- | --- | --- | --- | --- | --- | --- | --- | --- | --- | --- | --- |
| CC1=C[C@H]2O[C@@H]3C[C@H]4OC(=O)/C=C\C=C\[C@H]([C@@H](C)O)OCC[C@@H](C)[C@H](O)C(=O)OC[C@@]2(CC1)[C@]4(C)[C@]31CO1 | -50.5% (active) | -19.5% (active) | -34.5% (active) | -5.9% (active) | -21.1% (active) | -43.3% (active) | -57.8% (active) | -18.4% (active) | -0.597% (active) | -38.8% (active) | -36.5% (active) | -7.55% (active) | -27.8% (active) | -48.3% (active) | -14.3% (active) | -20.4% (active) | -22.9% (active) | -13.6% (active) | -50.3% (active) | -7.82% (active) |
| C/C=C/CC(C)C(O)[C@H](NC(=O)[C@@H]1CCCN1C(=O)C(C)(C)NC(=O)CCCCCCCCC)C(=O)N[C@@](C)(CC)C(=O)N[C@@H](CCC(N)=O)C(=O)N[C@H](CCC(N)=O)C(=O)NC(C)(C)C(=O)N[C@@](C)(CC)C(=O)N[C@@H](CCC(N)=O)C(=O)N[C@H](CC(C)C)C(=O)N[C@H](CO)CC(C)C (stereo not given in full) | 99.5% (inactive) and -21.5% (active) | 105% (inactive) and -23.7% (active) | 104% (inactive) and -67.3% (active) | 106% (inactive) and -77.3% (active) | 103% (inactive) and 26.2% (inactive) | 108% (inactive) and -81.9% (active) | 104% (inactive) and -60.2% (active) | 103% (inactive) and -72.3% (active) | 104% (inactive) and -52.9% (active) | 104% (inactive) and -83.9% (active) | 100% (inactive) and -100% (active) | 101% (inactive) and 20.9% (inactive) | 116% (inactive) and 29.2% (inactive) | 96.1% (inactive) and -85.9% (active) | 101% (inactive) and -98% (active) | 107% (inactive) and -75.1% (active) | 97.3% (inactive) and -48.8% (active) | 103% (inactive) and -7.13% (active) | 100% (inactive) and -46.1% (active) | 98.9% (inactive) and -46.2% (active) |
| CCC(C)[C@H]1C(=O)O[C@H](C(C)C)C(=O)N(C)[C@@H](C(C)C)C(=O)O[C@H](C(C)C)C(=O)N(C)[C@@H](C(C)C)C(=O)O[C@H](C(C)C)C(=O)N1C (stereo not given in full) | 21.2% (inactive) | 14.3% (inactive) | 15% (inactive) | 7.94% (active) | 14.5% (inactive) | 20.9% (inactive) | -74.7% (active) | 26.9% (inactive) | 21.9% (inactive) | 9.15% (active) | 19.1% (inactive) | 14.6% (inactive) | 9.91% (active) | 2.63% (active) | 21.6% (inactive) | 13.5% (inactive) | 12.2% (inactive) | 9.28% (active) | -48.8% (active) | 7.02% (active) |
| CC(C)=CCc1c2c(c(O)c3c1O[C@]14C(=C[C@@H]5C[C@H]1C(C)(C)O[C@@]4(C/C=C(/C)C(=O)O)C5=O)C3=O)C=CC(C)(C)O2 | -2.64% (active) | -84.9% (active) | -71.1% (active) | -67.4% (active) | -43.9% (active) | -82.7% (active) | -79.8% (active) | -100% (active) | -75.1% (active) | -64.5% (active) | -38.9% (active) | -72.5% (active) | -86.7% (active) | -62.3% (active) | -50.9% (active) | -87.7% (active) | -37.8% (active) | -82.6% (active) | -33.7% (active) | -1.96% (active) |
| COc1cc2c(O[C@@H]3OC[C@H](OC(C)=O)[C@H](OC(C)=O)[C@H]3O)c3c(c(-c4ccc5c(c4)OCO5)c2cc1OC)C(=O)OC3 | 2.53% (active) | 61.5% (inactive) | 36.9% (inactive) | 10.7% (inactive) | 12.4% (inactive) | 20% (inactive) | 5.65% (active) | 43% (inactive) | 42.4% (inactive) | -43% (active) | 25.6% (inactive) | 1.41% (active) | 9% (active) | 6.09% (active) | 58.7% (inactive) | 28.5% (inactive) | 26.5% (inactive) | 29% (inactive) | 26% (inactive) | 20.1% (inactive) |
